Most compounds without a hit are left out; they make up all but 10% or so of the library.
KB-3-1 cytotox: qHTS assay for MDR1-selective chemotherapeutics: Primary screen using the parental adenocarcinoma cell KB-3-1; KB-3-1 viability, CellTiter-Glo ATP luminescence, 72 h; Potency, µM (doses to about 46.1 µM), usual class: cytotoxic; 400,000 tested, 1.4% active; also: % is scaled to controls: 0 for no effect and ±100 for the full control effect; nearly all actives have a fitted effect of over 60% in size
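Parental KB-3-1 adenocarcinoma cells in phenol-red-free DMEM with 10% FBS were pin-treated with compounds at several concentrations, incubated 72 h at 37 °C, and viability read by CellTiter-Glo luminescence; concentration-effect curves were fitted after normalization.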
MCF10A rerep: A quantitative high throughput screen for small molecules that induce DNA re-replication in MCF 10a normal breast cells. MCF 10A DNA re-replication, Hoechst nuclear intensity, 48 h. Potency, µM (top dose mostly 46.1 µM), for inactives: at the highest dose activity, positive = re-replication, usual class: activators. 350,000 tested, 2.9% active. AID 624296, 2012; also: % of control where 0% means no effect; nearly all actives have a fitted effect of over 50% in size
SW480 rereplic: A quantitative high throughput screen for small molecules that induce DNA re-replication in SW480 colon adenocarcinoma cells; SW480 DNA re-replication, Hoechst DNA content imaging, 48 h; AID 624297, 2012; Potency, µM (doses to about 46.1 µM), for the others: at the top dose re-replication activation, hits mostly activators; 340,000 tested, 1.8% active; also: % of control where 0% means no effect; nearly all actives have a fitted effect of over 55% in size
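Cells (250 per well) received 23 nL compound or DMSO by pin tool and were kept 48 hr at 37 C, 5% CO2. Nuclei were then stained with Hoechst for 40 min and scanned for DNA content.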
RORg inh: qHTS for inhibitors of ROR gamma transcriptional activity; Nuclear receptor ROR-gamma (Mus musculus), P51450; Potency, µM (highest dose often 53.6 µM), inactives show at the highest dose activity change, negative = inhibition, hits mostly inhibitors; 310,000 tested, 5.4% active; Drosophila S2 Gal4-RORgamma UAS-luciferase reporter, 20 h; also: % is scaled to controls: 0 for no effect and ±100 for the full control effect; nearly all actives have a fitted effect of over 60% in size
Target sequence (P51450 whole entry, looked up, the tested form may be a part): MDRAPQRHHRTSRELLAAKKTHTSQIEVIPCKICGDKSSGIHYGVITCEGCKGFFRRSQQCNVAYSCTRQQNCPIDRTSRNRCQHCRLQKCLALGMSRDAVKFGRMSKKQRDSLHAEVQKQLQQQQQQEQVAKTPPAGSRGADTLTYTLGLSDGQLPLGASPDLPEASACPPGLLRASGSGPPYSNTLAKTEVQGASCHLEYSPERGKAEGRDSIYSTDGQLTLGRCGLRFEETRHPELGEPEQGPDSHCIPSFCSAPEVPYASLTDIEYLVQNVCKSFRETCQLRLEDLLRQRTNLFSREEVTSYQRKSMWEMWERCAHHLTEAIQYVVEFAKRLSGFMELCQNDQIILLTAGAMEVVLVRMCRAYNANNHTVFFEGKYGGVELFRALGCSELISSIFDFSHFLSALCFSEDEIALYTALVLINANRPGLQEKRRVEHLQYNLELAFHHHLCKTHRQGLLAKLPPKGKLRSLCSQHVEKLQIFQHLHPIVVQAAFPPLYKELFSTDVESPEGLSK
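Compounds are pin-transferred onto Drosophila Schneider cells expressing a copper-inducible Gal4–ROR gamma transactivation domain fusion. After 1 hr, copper sulfate is added to 700 uM final; luciferase is read 20 hr later.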
KB-V1 MDR tox: qHTS assay for MDR1-selective chemotherapeutics: Primary screen using the drug-selected MDR subline cells KB-V1. KB-V1 MDR cells viability, CellTiter-Glo, 72 h. 400,000 tested, 3.4% active. Potency, µM (top dose mostly 46.1 µM), most hits filed as cytotoxic. AID 1347076, 2019; also: % is scaled to controls: 0 for no effect and ±100 for the full control effect; nearly all actives have a fitted effect of over 60% in size
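Cytotoxicity toward P-gp-expressing KB-V1 cells was determined as loss of CellTiter-Glo luminescence after 72 h at 37 degrees C. Compounds were tested in quantitative HTS format across a concentration range, with curves fitted to normalized data.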
VP16 counter: VP16 counterscreen qHTS for inhibitors of ROR gamma transcriptional activity; Drosophila S2 Gal4-VP16 UAS-luciferase, luminescence, 20 h; Potency, µM (highest dose often 53.6 µM), without a hit: top-dose activity, negative = inhibition, most hits filed as inhibitors; 310,000 tested, 3.5% active; AID 2546, 2010;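 also: Gal4-VP16 expression switched on by copper sulfate through the metallothionein promoter; % is scaled to controls: 0 for no effect and ±100 for the full control effect; nearly all actives have a fitted effect of over 50% in size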
Active calls of the source: *; i = inactive; ? = inconclusive; / = no result given; [ ] = dose if it differs, or a comment. Calls follow the shape of the dose curve; as a rule, active = well fitted curve in the direction sought with a large enough effect; inconclusive = small, poorly fitted or top-dose-only effect, or another doubt; inactive = no such curve, though single readings can be large; an effect the other way counts as inactive or inconclusive. Potency is read from the fitted curve at half-maximal effect.

SMILES	KB-3-1 cytotox	MCF10A rerep	SW480 rereplic	RORg inh	KB-V1 MDR tox	VP16 counter
COc1ccc(NC(=S)c2ccc(N(C)C)cc2)cc1	i	2.8%	9.0%	?	i	21.4%
CN(C)C(=O)N1CCC(C(=O)NC2CCCCCCC2)CC1	i	?	8.2µM*	?	i	-2.1%
COc1ccc(CNC(=O)c2c(O)c3cccc4c3n(c2=O)CCC4)cc1OC	i	1.4%	-3.4%	32.3%[0.365 µM]	i	/
CCOC(=O)C1CCCN(C(=O)c2cc(-c3ccc(C)cc3)on2)C1 (stereo unspecified)	i	1.7%	-6.5%	?	i	?
CCOC(=O)c1c(C)oc2ncnc(Nc3cc(Cl)ccc3OC)c12	i	/	/	/	i	/
COc1ccc(C(=O)CCC(=O)Nc2cc(C)ccc2C)cc1	i	/	/	/	i	/
COc1ccc(-n2nc3cc(C)c(NC(=S)NC(=O)c4ccccc4C)cc3n2)cc1	i	3.66µM*	10.8%	3.16µM*	i	?
O=C(c1ccccc1)c1c2c(cc3sc4ccccc4[n+]13)-c1cccc3cccc-2c13	20.6µM*	?	7.9%	?	?	10µM*
Cc1oc(-c2cccc(Cl)c2)nc1CSCC(=O)O	i	-2.2%	-2.2%	10µM*	i	5.01µM*
Cc1ccc2oc3c(c(=O)c2c1)C(c1ccccc1F)N(c1ccccn1)C3=O (stereo unspecified)	i	/	/	/	i	/
O/N=C/c1ccc(OCc2ccccc2)c(Br)c1	?	25.9µM*	?	-5.5%	11.6µM*	-1.8%
Cc1cccc(NC(=O)c2c(C)cc(C)nc2SCC(=O)Nc2c(C)cc(C)cc2C)c1	i	/	/	/	i	/
Cc1cc(C)cc(NC(=O)C(=O)NCC(c2cccnc2)N2CCN(c3ccccc3)CC2)c1 (stereo unspecified)	i	/	/	/	i	/
COc1ccc2c(c1)-c1nc(NC(=O)c3ccc(OC)c(Br)c3)sc1CC2	i	/	/	/	i	/
O=S(=O)(c1ccc(Cl)c(NC(=S)N/N=C/c2c(F)cccc2F)c1)N1CCOCC1	i	?	?	2µM*	i	1.78µM*
Cc1ccc(-c2nnc(SCCC(=O)Nc3ccccc3)n2C)cc1	i	/	/	/	i	/
Cc1[nH]n(C(N)=S)c(=O)c1N=Nc1ccc(S(=O)(=O)N2CCCC2)cc1	?	9.4%	-4.9%	0.282µM*	?	1.26µM*
Cc1[nH]n(-c2ccc(Br)cc2)c(=O)c1/C=N/NC(=O)c1ccccc1	7.31µM*	-2.0%	?	0.282µM*	1.3µM*	0.126µM*
N#Cc1c2c(c(Nc3ccccc3)n3c1nc1ccccc13)CCC2	?	16.4µM*	2.9%[9.22 µM]	-15.7%	i	-17.1%
Cc1ccccc1S(=O)(=O)NC(=O)C1(C)CCN1C(=O)COc1ccc(Cl)cc1 (stereo unspecified)	i	/	/	/	i	/
O=C(Nc1sc2c(c1C(=O)O)CCCCC2)c1ccccc1F	11.6µM*	12.8%	6.6%	11.7%	i	-2.0%
COc1ccc(C2=CC(c3ccc(F)cc3)n3nnnc3N2)cc1 (stereo unspecified)	i	23.1µM*	14.6µM*	33.5%	i	11.2%
COc1cc(/C=C(\C#N)c2nc3ccccc3s2)ccc1OCC(=O)Nc1ccccc1	?	6.51µM*	?	0.126µM*	9.2µM*	-20.2%
Cc1cc(C)cc(NC(=O)/C=C/c2ccc([N+](=O)[O-])s2)c1	6.51µM*	4.11µM*	?	0.4%	?	-12.2%
COc1ccccc1NC(=O)CSc1nc2ccccc2n1C(C)=O	i	17.3%	0.4%	?	16.4µM*	-4.0%
SMILES	KB-3-1 cytotox	MCF10A rerep	SW480 rereplic	RORg inh	KB-V1 MDR tox	VP16 counter
CCN(CC)CCCOc1cc2nc(N3CCCN(C)CC3)nc(NC3CCN(C)CC3)c2cc1OC	?	/	/	/	i	/
COc1cnc(-c2ccccn2)nc1Sc1c(Cl)cccc1Cl	?	?	14.6µM*	3.16µM*	2.91µM*	10µM*
CC(=O)c1ccc(C2CC34CNS(=O)(=O)C3CC2O4)cc1 (stereo unspecified)	/	/	/	11.0%	/	0.4%
Cc1cccc(C)c1NC(=O)Cn1nc(C)c2sc3ccccc3c2c1=O	i	/	/	/	i	/
CCOc1ccc(Nc2c3c(nc4nncn24)CCC3)cc1	?	/	/	/	i	/
Cc1sc2ncnc(N3CCN(CCOc4ccc(Cl)cc4)CC3)c2c1C	?	17.8µM*	?	?	?	3.55µM*
COc1ccc(/C=C2\Sc3ccc(C(=O)NC4CC4)cc3N(C)C2=O)cc1OC	i	?	7.8%	0.1%	?	-3.7%
CC(=O)C1=C(C)NC(SCC(=O)c2ccc(Cl)cc2)=C(C#N)C1c1ccco1 (stereo unspecified)	i	12.5%	-4.1%	?	20.6µM*	?
C=CC[n+]1c(-c2ccc(C)cc2)csc1Nc1ccc(NC(C)=O)cc1	?	?	-118.8%	35.8%	?	1.1%
Cc1csc(-c2nc3ccccc3n2C(C(=O)Nc2c(C)cccc2C)C2CC2)c1 (stereo unspecified)	i	/	/	/	?	/
CNc1ccccc1C(C)(C)c1cc(-c2ccc(F)cc2)no1	8.2µM*	-4.7%	/	2.5%	?	-4.3%
O=C(O)[C@H]1CCCN1	/	/	/	-10.4%	/	-2.8%
COc1ccc(C(O)c2cnc(C)n2Cc2ccccc2)cc1 (stereo unspecified)	i	/	/	/	i	/
Cc1c(C(=O)N(CCO)Cc2ccccc2)oc2c(F)cccc12	i	0.731µM*	-65.9%	9.8%	i	2.1%
CCN(CC(=O)NCc1cccs1)C(=O)CCCOc1ccccc1	i	0.3%	-12.9%	/	i	/
O=c1c(Cl)cc(Cl)nn1-c1ccccc1	?	5.8µM*	?	14.1µM*	?	?
CSc1ncc(C(=O)N2CCN(c3ccc(Cl)cc3)CC2)c(C)n1	i	/	/	/	i	/
NNC(=O)c1cc2sccc2s1	?	3.66µM*	13µM*	-35.4%	?	29.7%
Cc1cccc(C)c1NS(=O)(=O)c1ccc(-c2cnc(C3CC3)o2)cc1	0.0231µM*	?	?	?	0.731µM*	?
CCO/C(C)=N/Oc1cncnc1	i	/	/	/	i	/

Screening results: PubChem BioAssay, National Center for Advancing Translational Sciences (NCATS)
